From PubChem BioAssay AID1159580 (chemical genetic matrix, 2015)
Where “and” joins values, the source holds several entries; their conditions need not be identical. Equal entries are not always repeated. About 2,000 (36%) of roughly 5,500 compounds were called active. Another 18% or so got no clear call; they are omitted. Cut-off read from the data, not from the text of the source: active = normalized growth mostly below about 0.91 (no sharp cut-off); inconclusive = no clear call, values can overlap the other calls; inactive = mostly above about 0.92. This is one part of the list.

Test: chemical genetic growth profiling, strain panel (AID 1159580);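 note: tested at 20 µM; growth read once vehicle control cultures reached saturation at 30 °C; 1 = growth at the plate median or of vehicle wells; lower values mean less growth of the strain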
Details: S. cerevisiae deletion strains, growth OD

Measured: normalized growth

NCCCCC(=O)O
inactive: locus YAL013W, strain DEP1, hits give low values 1.03 | locus YAL021C, strain ccr4, hits give low values 1.01 | locus YAL026C, strain drs2, hits give low values 1.02 | locus YAL030W, strain snc1, hits give low values 1.01 | locus YAL040C, strain CLN3, hits give low values 1.01 | locus YBL061C, strain skt5, hits give low values 1.02 | locus YBR009C, strain hhf1, hits give low values 1.02 | locus YBR021W, strain FUR4, hits give low values 0.976 | locus YBR023C, strain chs3, hits give low values 1.02 | locus YBR171W, strain sec66, hits give low values 1.02 | locus YBR229C, strain ROT2, hits give low values 1.02 | locus YBR231C, strain swc5, hits give low values 1.02 | locus YBR279W, strain paf1, hits give low values 1.01 | locus YCL011C, strain gbp2, hits give low values 1.02 | locus YCL016C, strain dcc1, hits give low values 1.01 | locus YCL029C, strain bik1, hits give low values 0.998 | locus YCL061C, strain MRC1 (second series), hits give low values 1 | locus YCL069W, strain vba3, hits give low values 1.01 | locus YCR088W, strain abp1, hits give low values 1.02 | locus YDL005C, strain med2, hits give low values 1.02 | locus YDL035C, strain GPR1, hits give low values 1.02 | locus YDL040C, strain nat1, hits give low values 1.02 | locus YDL074C, strain BRE1, hits give low values 1.04 | locus YDL101C, strain DUN1, hits give low values 1.03 | locus YDL134C, strain PPH21, hits give low values 1.02 | locus YDL185W, strain tfp1, hits give low values 0.995 | locus YDL192W, strain arf1, hits give low values 0.992 | locus YDR001C, strain nth1, hits give low values 1.01 | locus YDR069C, strain doa4, hits give low values 1.02 | locus YDR101C, strain arx1, hits give low values 0.985 | locus YDR137W, strain rgp1, hits give low values 1.02 | locus YDR150W, strain NUM1, hits give low values 1.03 | locus YDR159W, strain sac3, hits give low values 1.03 | locus YDR162C, strain NBP2, hits give low values 1.04 | locus YDR195W, strain ref2 1.01 | locus YDR297W, strain sur2, hits give low values 1.02 | locus YDR318W, strain mcm21, hits give low values 0.992 | locus YDR334W, strain swr1, hits give low values 1.01 | locus YDR335W, strain msn5, hits give low values 1.01 | locus YDR388W, hits give low values 0.986 | locus YDR392W, strain spt3, hits give low values 1.01 | locus YDR502C, strain sam2, hits give low values 1 | locus YEL003W, strain gim4, hits give low values 1.01 | locus YEL037C, strain rad23, hits give low values 1 | locus YEL061C, strain CIN8 (second series), hits give low values 1.01 | locus YEL061C, strain CIN8, hits give low values 1.01 | locus YER002W, strain NOP16, hits give low values 1 | locus YER015W, strain faa2, hits give low values 1.02 | locus YER016W, strain bim1, hits give low values 1.02 | locus YER110C, hits give low values 0.977 | locus YER111C, strain swi4, hits give low values 1.03 | locus YER155C, strain BEM2 (second series), hits give low values 1.04 | locus YER155C, strain BEM2, hits give low values 1.03 | locus YER167W, strain BCK2, hits give low values 1.03 | locus YFR010W, strain ubp6, hits give low values 1.01 | locus YGL078C, strain dbp3, hits give low values 0.989 | locus YGL086W, strain mad1, hits give low values 0.993 | locus YGL167C, strain pmr1, hits give low values 1.03 | locus YGL173C, strain kem1, hits give low values 1.02 | locus YGL227W, strain vid30, hits give low values 1.02 | locus YGL240W, strain doc1, hits give low values 1.03 | locus YGL248W, strain PDE1, hits give low values 1.03 | locus YGL253W, strain hxk2, hits give low values 1.01 | locus YGR078C, strain PAC10, hits give low values 1.03 | locus YGR135W, strain pre9, hits give low values 0.985 | locus YGR229C, strain SMI1, hits give low values 1.02 and 1.01 | locus YGR252W, strain gcn5, hits give low values 0.917 | locus YHR013C, strain ard1, hits give low values 1.04 | locus YHR027C, strain rpn1, hits give low values 1.01 | locus YHR030C, strain SLT2, hits give low values 1.02 and 0.975 | locus YHR079C, strain IRE1 (second series), hits give low values 0.992 | locus YHR079C, strain IRE1, hits give low values 0.961 | locus YHR094C, strain hxt1, hits give low values 1 | locus YHR129C, strain ARP1, hits give low values 1.02 | locus YHR142W, strain chs7, hits give low values 1.03 | locus YHR200W, strain rpn10, hits give low values 1.01 | locus YIL066C, strain RNR3, hits give low values 1.02 | locus YIL073C, strain SPO22, hits give low values 1.02 | locus YIL125W, strain kgd1, hits give low values 0.994 | locus YIR030C, strain dcg1, hits give low values 0.998 | locus YJL092W, strain hpr5, hits give low values 1.02 | locus YJL095W, strain BCK1 (second series), hits give low values 1.03 | locus YJL095W, strain BCK1, hits give low values 1.02 and 0.979 | locus YJL115W, strain asf1, hits give low values 1.02 | locus YJL129C, strain trk1, hits give low values 1.03 | locus YJL134W, strain LCB3, hits give low values 1.02 | locus YJL154C, strain vps35, hits give low values 1.02 | locus YJL164C, strain tpk1, hits give low values 1.02 | locus YJL166W, strain qcr8, hits give low values 1.02 | locus YJL168C, strain set2, hits give low values 0.991 | locus YJL187C, strain SWE1 (second series), hits give low values 1.02 | locus YJR043C, strain POL32, hits give low values 1.03 | locus YJR066W, strain TOR1, hits give low values 0.902 | locus YJR075W, strain HOC1, hits give low values 1.03
